Measurements as given in PubChem BioAssay (NCI).
Compounds without any hit were thinned out: in the full panel of roughly 83,000, 20% have a hit.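 Treatment: one concentration, 48 hours, 96-well format. Scoring: percent growth, with anything below 10 considered active.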 Unmarked numbers belong to inactive results. Active and inactive are the calls of the source.

Columns and labels:
Test in all cases: NCI-60 one-dose screen, 48 h (100 = growth as untreated, 0 = no growth, -100 = all killed)
Conditions in all cases: 10 µM unless noted
BT-549 breast = test system: BT-549 breast
MDA-MB-435 melanoma = test system: MDA-MB-435 melanoma
SW-620 colon = test system: SW-620 colon
MCF7 breast = test system: MCF7 breast
HCT-116 colon = test system: HCT-116 colon
HCC-2998 colon = test system: HCC-2998 colon
KM12 colon = test system: KM12 colon

## OCc1nnn(-c2ccccc2)c1CO
BT-549 breast
  growth: 157%
MDA-MB-435 melanoma
  growth: 114%
SW-620 colon
  growth: 105%
MCF7 breast
  growth: 106%
HCT-116 colon
  growth: 105%
HCC-2998 colon
  growth: 119%
KM12 colon
  growth: 116%

## CC(C)COCC(CN(Cc1ccccc1)c1ccccc1)N1CCCC1 (stereo unspecified)
BT-549 breast
  growth: 62.2%
MDA-MB-435 melanoma
  growth: 72.4%
SW-620 colon
  growth: 70.1%
MCF7 breast
  growth: 45.8%
HCT-116 colon
  growth: 36.7%
HCC-2998 colon
  growth: 44.8%
KM12 colon
  growth: 56.2%

## NC(=Nc1ccccc1)SCCCCSC(N)=Nc1ccccc1
BT-549 breast
  growth: 86.4%
MDA-MB-435 melanoma
  growth: 89.4%
SW-620 colon
  growth: 92.3%
MCF7 breast
  growth: 87.5%
HCT-116 colon
  growth: 88%
HCC-2998 colon
  growth: 77.6%
KM12 colon
  growth: 94.2%

## Cn1cc(-c2csc(-c3c[nH]c4ncccc34)n2)c2cc(F)cnc21
BT-549 breast
  growth: 74.1%
MDA-MB-435 melanoma
  growth: 20%
SW-620 colon
  growth: 81.3%
MCF7 breast
  growth: 56.8%
HCT-116 colon
  growth: 59.8%
HCC-2998 colon
  growth: 62.2%
KM12 colon
  growth: 49.4%

## COc1cc(C2C=C(c3ccc(C)cc3)Nc3nc(SC)[nH]c(=O)c32)ccc1Oc1ccnc2cc(Cl)ccc12 (stereo unspecified)
BT-549 breast
  growth: 87.9%
MDA-MB-435 melanoma
  growth: 55.3%
SW-620 colon
  growth: 93.3%
MCF7 breast
  growth: 56.9%
HCT-116 colon
  growth: 64.5%
HCC-2998 colon
  growth: 95.9%
KM12 colon
  growth: 60.5%

## C[C@]12CC[C@@H]3c4ccc(O)c([N+](=O)[O-])c4CC[C@H]3[C@@H]1CC[C@@H]2NS(=O)(=O)c1ccc(C(F)(F)F)cc1
BT-549 breast
  growth: 30.9%
MDA-MB-435 melanoma
  growth: 17.3%
SW-620 colon
  growth: 34.2%
MCF7 breast
  growth: 11.8%
HCT-116 colon
  growth: 15.5%
HCC-2998 colon
  growth: 53.8%
KM12 colon
  growth: 19.9%

## Cc1nn(-c2ccccc2)c2c1oc(=O)c1cc(Cl)ccc12
BT-549 breast
  growth: 91%
MDA-MB-435 melanoma
  growth: 106%
SW-620 colon
  growth: 106%
MCF7 breast
  growth: 92.7%
HCT-116 colon
  growth: 95.2%
HCC-2998 colon
  growth: 102%
KM12 colon
  growth: 93.8%

## O=C(Cn1ccnc1)NC(c1ccccc1)c1ccccc1
BT-549 breast
  growth: 105%
MDA-MB-435 melanoma
  growth: 99.4%
SW-620 colon
  growth: 106%
MCF7 breast
  growth: 100%
HCT-116 colon
  growth: 106%
HCC-2998 colon
  growth: 97.6%
KM12 colon
  growth: 103%

## COc1ccc(-c2cnnn2-c2cc(OC)c3c(c2)OCO3)cc1
BT-549 breast
  growth: 34.8%
MDA-MB-435 melanoma
  growth: -57.5% (active)
SW-620 colon
  growth: 26.5%
MCF7 breast
  growth: 17.8%
HCT-116 colon
  growth: 13.6%
HCC-2998 colon
  growth: -2.25% (active)
KM12 colon
  growth: 11.8%

## COc1cc2c(c(OC)c1OC)CCc1cnoc1-2
BT-549 breast
  growth: 101%
MDA-MB-435 melanoma
  growth: 103%
SW-620 colon
  growth: 114%
MCF7 breast
  growth: 104%
HCT-116 colon
  growth: 176%
HCC-2998 colon
  growth: 90.1%
KM12 colon
  growth: 106%

## COc1ccc2c(c1)C(=O)c1c-2c(OCCCN(C)C)nc2cc(Br)ccc12
BT-549 breast
  growth: 89.7%
MDA-MB-435 melanoma
  growth: 90.2%
SW-620 colon
  growth: 35.7%
MCF7 breast
  growth: 18.5%
HCT-116 colon
  growth: 56.8%
HCC-2998 colon
  growth: 69.6%
KM12 colon
  growth: 69.7%

## Fc1ccc(-c2nc(Nc3ccc(-c4nc5ccccc5[nH]4)cc3)nc(N3CCOCC3)n2)cc1
BT-549 breast
  growth: -73.6% (active)
MDA-MB-435 melanoma
  growth: -86.1% (active)
SW-620 colon
  growth: -74.2% (active)
MCF7 breast
  growth: -73.8% (active)
HCT-116 colon
  growth: -85.5% (active)
HCC-2998 colon
  growth: -89.9% (active)
KM12 colon
  growth: -91.3% (active)

## Nc1ccc(C2=Nc3cccc4cccc(c34)S2)cc1
BT-549 breast
  growth: 83.4%
MDA-MB-435 melanoma
  growth: 98.3%
SW-620 colon
  growth: 97.2%
MCF7 breast
  growth: 45.2%
HCT-116 colon
  growth: 81.7%
HCC-2998 colon
  growth: 61.4%
KM12 colon
  growth: 76.5%

## Cc1cc(C)c2c(c1)N1OC(C2)C[C@H]1/C=C/c1ccccc1 (stereo partly specified)
BT-549 breast
  growth: 105%
MDA-MB-435 melanoma
  growth: 87.2%
SW-620 colon
  growth: 108%
MCF7 breast
  growth: 88%
HCT-116 colon
  growth: 84.6%
HCC-2998 colon
  growth: 98.2%
KM12 colon
  growth: 107%

## O=C(C=C=Nc1ccccc1)C(=O)N=C=Cc1ccccc1
BT-549 breast
  growth: -7.61% (active)
MDA-MB-435 melanoma
  growth: 50.7%
SW-620 colon
  growth: -26.3% (active)
MCF7 breast
  growth: 25.9%
HCT-116 colon
  growth: -36.3% (active)
HCC-2998 colon
  growth: 74.1%
KM12 colon
  growth: 81.5%

## O=C1OCC/C1=C\OCCCO/C=C1\CCOC1=O
BT-549 breast
  growth: 96.9%
MDA-MB-435 melanoma
  growth: 104%
SW-620 colon
  growth: 109%
MCF7 breast
  growth: 104%
HCT-116 colon
  growth: 109%
HCC-2998 colon
  growth: 114%
KM12 colon
  growth: 114%

## O=C(Nc1nc2ccccc2s1)c1cc(-c2ccc(F)cc2)n2nc(-c3ccccc3)cc2n1
BT-549 breast
  growth: 79%
MDA-MB-435 melanoma
  growth: 86.5%
SW-620 colon
  growth: 67.8%
MCF7 breast
  growth: 69.3%
HCT-116 colon
  growth: 45.8%
HCC-2998 colon
  growth: 97.5%
KM12 colon
  growth: 68.7%

## CCC1=C(c2ccc(OC)cc2)C(C)Oc2cc(OC(C)=O)ccc21 (stereo unspecified)
BT-549 breast
  growth: 95.4%
MDA-MB-435 melanoma
  growth: 40.7%
SW-620 colon
  growth: 90.5%
MCF7 breast
  growth: 82.4%
HCT-116 colon
  growth: 74.5%
HCC-2998 colon
  growth: 107%
KM12 colon
  growth: 77.7%
